G9a block: qHTS Assay for Inhibitors of Histone Lysine Methyltransferase G9a. Histone-lysine N-methyltransferase EHMT2 (Homo sapiens), Q96KQ7. G9a H3K9 monomethylation, AlphaScreen, 2 h. Potency, µM (highest dose often 102 µM), for the others: top-dose activity, negative = inhibition, most hits filed as inhibitors. 350,000 compounds, 8.8% hits. AID 504332, 2011; further: on the % scale 0 is the no-effect control and ±100 the full control effect; nearly all actives have a fitted effect of over 75% in size
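Quantitative HTS format: methyltransferase activity on a biotin-tagged H3K9 peptide is measured by AlphaScreen, using a rabbit anti-monomethyl-H3K9 antibody with streptavidin donor and anti-IgG acceptor beads. Final levels are 20 nM enzyme, 500 nM peptide, 20 uM SAM; 2 h RT.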
L3MBTL1 block: qHTS Assay for the Inhibitors of L3MBTL1; Lethal(3)malignant brain tumor-like protein 1 (Homo sapiens), Q9Y468; Potency, µM (titrated, usually from 57.1 µM), without a hit: at the highest dose activity, negative = inhibition, actives largely listed as inhibitors; 230,000 compounds, 0.66% hits; AlphaScreen L3MBTL1–H3K9me1 peptide binding; further: on the % scale 0 is the no-effect control and ±100 the full control effect; nearly all actives have a fitted effect of over 60% in size
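AlphaScreen proximity signal between nickel-chelate acceptor and streptavidin donor beads (final 10 ug/mL) reports binding of 50 nM L3MBTL1 to 75 nM biotin-H3 K9me1 peptide; complex incubated with compounds 30 min at room temperature; cefsulodin titration as control.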
HP1b binding inh: HTS for Inhibitors of HP1-beta Chromodomain Interactions with Methylated Histone Tails; Potency, µM (titrated, usually from 114 µM), for inactives: at the highest dose activity change, negative = inhibition, actives largely listed as inhibitors; AlphaScreen HP1-beta / biotin-H3K9me3 peptide binding; Chromobox protein homolog 1 (Homo sapiens), P83916; 390,000 compounds, 0.56% hits; AID 540317, 2011; further: nearly all actives have a fitted effect of over 70% in size
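Compound inhibition of the preformed complex between 50 nM HP1-beta and 50 nM biotinylated H3K9me3 peptide was read by AlphaScreen. Buffer was PBS pH 7.4 with 0.01% Tween-20. Incubations ran 30 min at room temperature, with 10 ug/mL donor/acceptor beads.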
BAZ2B block: qHTS Assay for Inhibitors of BAZ2B; AlphaScreen BAZ2B-H3K14Ac peptide displacement; Potency, µM (top dose mostly 114 µM), without a hit: at the top dose activity change, negative = inhibition, usual class: inhibitors; 360,000 compounds, 4.4% hits; AID 504333, 2011; further: on the % scale 0 is the no-effect control and ±100 the full control effect; nearly all actives have a fitted effect of over 60% in size
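Multi-concentration screen (max 110 uM) measuring displacement of acetylated histone H3 peptide from BAZ2B by AlphaScreen, using 50 nM protein, 50 nM peptide and 10 ug/mL streptavidin donor plus Ni-chelate acceptor beads.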
Sfp inh: qHTS Assay for Inhibitors of Bacillus subtilis Sfp phosphopantetheinyl transferase (PPTase) | Biochemical Sfp PPTase activity, qHTS | 4'-phosphopantetheinyl transferase ffp (Bacillus subtilis), Q9F4F7 | 310,000 compounds, 3.5% hits | Potency, µM, without a hit: largest response in the series, negative = inhibition, usual class: inhibitors;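 further: the enzyme is Sfp with the accession as filed and its product quenches rhodamine fluorescence; 0% = enzyme reaction without inhibitor and -100% = no enzyme wells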
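Sfp 15 nM + cpd, 15 min RT; start w/ rhodamine-CoA 5 uM, BHQ-2-YbbR 12.5 uM (final); 50 mM Hepes pH 7.6, 10 mM MgCl2, 0.01% NP-40, 0.01% BSA; read 525/598 nm at 0 and 30 min.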
JMJD2A Tudor inh: qHTS Assay for Inhibitors of JMJD2A-Tudor Domain; Potency, µM (series often up to 114 µM), for the others: at the top dose activity change, negative = inhibition, usual class: inhibitors; AlphaScreen JMJD2A-Tudor / H3K4me3 peptide binding; AID 504339, 2011; 390,000 compounds, 4.4% hits; Lysine-specific demethylase 4A (Homo sapiens), O75164; further: on the % scale 0 is the no-effect control and ±100 the full control effect; nearly all actives have a fitted effect of over 50% in size
Starred values were filed as active, the others as inactive; ? = inconclusive; nt = no result shown; [ ] = dose if it differs, or a comment. Only some compounds are listed: those with a hit (about 12% of all), similar ones and a draw of the others. The call rests on the fitted dose curve; in most records, active means well fitted curve in the direction sought with a large enough effect; inconclusive means small, poorly fitted or top-dose-only effect, or another doubt; inactive means no such curve, though single readings can be large; an effect the other way counts as inactive or inconclusive. Potency means the concentration at half of the fitted maximal effect.

SMILES	G9a block	L3MBTL1 block	HP1b binding inh	BAZ2B block	Sfp inh	JMJD2A Tudor inh
COc1ccc(C2CC(c3ccccc3)=NN2c2ccc(N)cc2)cc1 (configuration not stated)	45µM*	-13%	?	40µM*	-11%	?
Cc1ccc2oc(=O)c3cnn(CC(=O)N4CCN(c5ccccc5F)CC4)c3c2c1	-23%[59 µM]	nt	37%	-3%	nt	0%
Cc1ccc(N(Cc2cccs2)C(=O)C(C)Oc2ccc(Cl)c(C)c2)cc1 (configuration not stated)	76%[59 µM]	nt	93%	41%	nt	66%
CC(=O)NC(=O)COC(=O)c1ccc2ncsc2c1	56µM*	nt	38%	8%	0%	-15%
COc1cc(C(=O)ON=C2C=C(C)C(=O)C(C)=C2)cc(OC)c1OC	-10%[59 µM]	6%	22%	1%	3%	-25%
CC1CC(C)(C)NC(=S)N1CC(=O)NCc1ccc(Cl)cc1 (configuration not stated)	28µM*	2%	11%	-4%	-7%	-14%
COc1cccc(C2CC(c3c(-c4ccccc4)c4cc(Cl)ccc4[nH]c3=O)=NN2S(C)(=O)=O)c1OC (configuration not stated)	40µM*	nt	10%	-22%	-3%	-15%
FC(F)(F)c1ccc2c(c1)n(Cc1ccccc1)c1[n+]2CCCCC1	28µM*	nt	9%	?	-38%	?
CCOc1ccc(NS(=O)(=O)c2ccc3c4c(cccc24)C(=O)N3)cc1	-48%[59 µM]	nt	-1%	-39%	nt	?
CC(C)(C)c1ccc(C(=O)N/C(=C\c2ccco2)C(=O)Nc2ccccc2C(=O)O)cc1	?	nt	-2%	10%	50µM*	-36%
CCNc1nc(NCC)n2c(SCC(=O)Nc3ccc(Br)cc3F)nnc2n1	7.1µM*	-9%	?	?	nt	?
O=C1c2oc3ccc(F)cc3c(=O)c2C(c2ccncc2)N1CCN1CCOCC1 (configuration not stated)	50µM*	0%	nt	4%	-2%	nt
Clc1cccc(Nc2nc(-c3ccncc3)cs2)c1	-34%	7%	16%	-15%	4%	-4%
COC(=O)c1ccc(NC2(C#N)C(=O)Nc3ccccc32)cc1 (configuration not stated)	12%[59 µM]	-2%	27%	8%	15%	-10%[57.1 µM]
O=C(CC1C(=O)NCCN1Cc1ccc(F)cc1Cl)NC1CCCCCCC1 (configuration not stated)	45µM*	nt	21%	-19%	1%	-9%
Nc1c(-c2ccccc2)cnn1-c1cccc(Cl)c1	9%	nt	35%	1%	4%	3%
Cn1c(CSCc2ccccc2)n[nH]c1=S	7.9µM*	7%	12%	-8%	12%	7.9µM*
CC(C)c1ccccc1NC(=O)COC(=O)c1c2c(nc3ccccc13)CCN(Cc1ccccc1)C2	5%[59 µM]	-13%	9%	-10%	-7%	-28%
COc1ccc(NCc2cc3cc4c(cc3n(CC(=O)Nc3ccc(C)c(C)c3)c2=O)OCO4)cc1	?	nt	3%	-29%	nt	-30%
O=C1CNC(=S)N1CCCn1ccnc1	-27%	12%	46%	-26%	6%	-11%
O=C(NC1CC(=O)N(c2ccccc2)C1)c1ccc(S(=O)(=O)N2CCCCC2)cc1 (configuration not stated)	6%[59 µM]	nt	28%	-2%	nt	-9%
CC(=O)C1=C(O)C(=O)N(c2ccc(Br)cn2)C1c1ccccc1F (configuration not stated)	?	1%	47%	-10%	12%	-11%
COC(=O)CC1=C(C(=O)OC)C(c2cccs2)C(C#N)=C(N)O1 (configuration not stated)	?	-2%	64%	4%	?	-31%
O=C(O)/C=C/C(=O)Nc1ccc2nccnc2c1	50µM*	nt	35%	-14%	1%	-12%[57.1 µM]
COC(=O)c1ccc(/C=N/N2CCN(Cc3ccccc3Cl)CC2)cc1	1%	?	-18%	-27%	-4%	8.9µM*
SMILES	G9a block	L3MBTL1 block	HP1b binding inh	BAZ2B block	Sfp inh	JMJD2A Tudor inh
Clc1ccc(OCCCNCc2ccccc2)c(Br)c1	13µM*	6%	-22%	?	?	10µM*
COc1ccc(-c2cnc(SCC(=O)Nc3ccc4c(c3)OCO4)n2Cc2ccco2)cc1	25µM*	nt	?	?	-8%	20µM*
O=C(CSc1ccc2c(c1)OCCO2)Nc1ccc(Cl)cn1	10%[59 µM]	-2%	50%	34%	5%	5%
Cc1cccc(C(=O)NC2CCN(C#N)CC2)c1	nt	nt	nt	nt	nt	-12%
CCCn1ccc2c(OCC(=O)NCc3ccccc3Cl)cccc2c1=O	8%[59 µM]	nt	97%	15%	nt	-6%
CC1=C(c2ccc(C(C)C)cc2)S(=O)(=O)N=C1N1CCC(C(=O)NCCc2ccco2)CC1	-1%[59 µM]	nt	-15%	-11%	nt	-10%
COc1ccc(C(=O)NCC(c2cccnc2)N2CCN(c3ccccc3OC)CC2)cc1 (configuration not stated)	?	nt	5%	-20%	nt	-27%
Cc1ccc(-n2nc3c(N4CCCC(C(=O)NCc5ccccc5C)C4)nnc(C)c3c2C)cc1 (configuration not stated)	?	nt	33%	-36%	nt	-29%
O=C(Cn1c(=O)nc(-c2ccccc2)c2cc(Cl)ccc21)Nc1ccc(F)c(Cl)c1	-21%[59 µM]	nt	15%	0%	nt	-6%
O=C(O)C1CCN(C(=O)COc2ccc3c4c(c(=O)oc3c2)CCC4)CC1	50µM*	-7%	36%	?	16%	4%
